Assay: probe aLAP1 signal on lysate-treated microarray – cell lysate, small-molecule microarray, COS7 lysate, primary screen (AID 1124);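 also: lysate comes from COS7 cells expressing LAP1 and is applied at 0.3 µg/mL; score merges spot fluorescence near 667 nm with signal-to-noise over triplicate slides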
Details: probe aLAP1, fluorescence, higher = more signal

Structure (SMILES)	composite z-score
CC(C)N1CC=CC23O[C@@H]4C=CCOC(=O)[C@@H]4[C@H]2C(=O)N(CCCCCO)[C@@H]3C1=O (stereo partly drawn)	0.915
[N-]=[N+]=Nc1ccccc1C[C@@]1(C(=O)N2CCCCC2)N=C(c2ccc(OCCCO)cc2)O[C@@H]1c1ccccc1	0.677
OCC1C=C(/C=C/c2ccccc2)CN1Cc1ccccc1Br (stereo not drawn)	-0.0831
C=CC[C@@]1(C(=O)N2CCCCC2)N=C(c2ccc(OCCCO)cc2)O[C@@H]1c1ccccc1N=[N+]=[N-]	-0.0724
CO[C@H]1O[C@H](CO)[C@@H](OC(=O)Nc2ccc(Oc3ccccc3)cc2)[C@H](OC(=O)Nc2ccc3c(c2)OCO3)[C@@H]1OC(=O)Nc1ccc2c(c1)OCO2	0.869
COCCOC(=O)N1C(=O)[C@@]2(c3ccccc31)[C@H](C(=O)N1CCc3cc(OC)c(OC)cc3C1)[C@H]1C(=O)O[C@H](c3ccccc3)[C@H](c3ccccc3)N1[C@@H]2c1ccc(O)cc1	0.808
CCCCC(=C=CC[C@@H](O)c1cccc(OCCO)c1)C[C@@H](O)c1ccccn1	0.651
CCOC(=O)C[C@H]1[C@H](OC(=O)c2cc3ccccc3oc2=O)[C@@H](NC(=O)CC(C)C)c2cc(OCCCO)ccc2N1C(=O)c1ccccc1	0.139
CC(C)(C)OC(=O)CC[C@@]1(C(=O)N2CCCCC2)N=C(c2ccc(OCCCO)cc2)O[C@@H]1c1ccccc1	0.796
Cc1ccc(S(=O)(=O)N2C[C@@H](C(=O)O)[C@H](Sc3ccccc3)C[C@H]2c2ccccc2)cc1	0.89
O=C1[C@H]2C=C(Br)[C@H](C[C@@H]2OCCCCCCO)[C@@]12CO2	0.206
COc1ccc(C(=O)Nc2cccc(CN3C(=O)[C@]4(O[C@H](CCn5cc(CCO)nn5)[C@@H]([Si](C)(C)c5ccc(OC)cc5)[C@@H]4C)c4ccccc43)c2)cc1	-0.0719
C=C[C@H](C)[C@@H](OC(=O)Nc1ccc(SC)cc1)c1ccc(O)c2ccccc12	0.188
COCCOC(=O)N1C(=O)[C@@]2(c3cc(C#CC4(O)CCCCCC4)ccc31)[C@H](C(=O)Nc1nc3ccccc3s1)[C@H]1C(=O)O[C@H](c3ccccc3)[C@H](c3ccccc3)N1[C@@H]2c1ccccc1OCCO	0.233
C=CCC(OC(C)=O)[C@@H]1[C@@H](N(Cc2ccc(-c3ccccc3)cc2)C(=O)Cc2ccc(F)cc2)c2cc(OCCCO)ccc2N1C(=O)c1ccc2ccccc2c1 (stereo partly drawn)	0.225
CN(C)CCCC[C@@H]1NC(=O)[C@H]2C[C@@H](C(=O)NCCCCCN)[C@@H](c3cccc(OCCO)c3)N2C1=O	1.12
C=CC[C@]1(C(=O)NCc2ccccc2)N=C(c2ccc(OCCCO)cc2)O[C@H]1c1ccccc1CN=[N+]=[N-]	0.403
O=C(CS)NCCCCCNC(=O)[C@@H]1C[C@@H]2C(=O)NCC(=O)N2[C@@H]1c1ccc(O)cc1	0.144
C=CCC(OC(C)=O)[C@@H]1[C@@H](N(Cc2ccc(-c3cccc(C(F)(F)F)c3)o2)C(=O)c2cccc3ccccc23)c2cc(OCCCO)ccc2N1C(=O)Cc1ccc2ccccc2c1 (stereo partly drawn)	-0.0395
C=CCC(OC(C)=O)[C@@H]1[C@@H](N(Cc2ccc(-c3cccc(C(F)(F)F)c3)o2)C(=O)Cc2ccc(OC)cc2)c2cc(OCCCO)ccc2N1C(=O)c1ccc2ccccc2c1 (stereo partly drawn)	-0.0744
CC(C)CN1C(=O)[C@@]2(c3ccc([N+](=O)[O-])cc3)CC(=O)N(C3CCCCC3)[C@@H]2c2ccc(CO)cc21	0.73
O=C1C2C=CC(C(O)C=Cc3ccc([N+](=O)[O-])cc3)N(n3cnnc3)C2C(=O)N1Cc1ccccc1 (stereo not drawn)	1.04
O=C1O[C@H](c2ccccc2)[C@H](c2ccccc2)N2[C@H]1[C@@H](C(=O)NC[C@H](O)c1ccccc1)[C@]1(C(=O)Nc3ccc(C#CC4=CCCCC4)cc31)[C@H]2c1ccccc1OCCO	0.522
O=C1NC(=O)C2C1C=CC(C(O)c1ccc(I)cc1)N2Nc1ccc(Cl)cc1Cl (stereo not drawn)	0.943
CC(C)CCC[C@@H](C)[C@H]1CC[C@@]2(C)C3=C(CC[C@]12C)[C@@]1(C)CC[C@H](OC(=O)c2ccc(C(F)(F)F)nc2)C(C)(C)C1CC3 (stereo partly drawn)	0.0819
CC(C)(C)OC(=O)CC[C@]1(C(=O)NCCN2CCOCC2)COC(c2ccc(OCCCO)cc2)=N1	0.737
CN1C(=O)C2C=CC(C(O)c3ccccc3)N(N3CCCCC3)C2C1=O (stereo not drawn)	0.676
CC[C@@H]1C=C(C(=O)O)[C@H](c2cccc3ccccc23)N1S(=O)(=O)c1ccc(C)cc1	0.687
